Experimental data from PubChem BioAssay.
The source made the active and inactive calls.

What was measured:
[1] = A549 cell viability effects, profiling panel, calcein-AM fluorescence, 48 h, basal (AID 1162); conditions: higher = more signal
[2] = adipocyte viability effects, profiling panel, cell-based, 3T3-L1 adipocytes, calcein-AM fluorescence, 48 h, basal (AID 1163); conditions: 3T3-L1 adipocytes viability, higher = more signal
[3] = HepG2 cell viability effects, profiling panel, calcein-AM fluorescence, 48 h, basal (AID 1164); conditions: higher = more signal
[4] = MM1S cell viability effects, profiling panel, calcein-AM fluorescence, 48 h, basal (AID 1165); conditions: higher = more signal;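 also: viability of MM1S multiple myeloma cells under basal unstimulated conditions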
[5] = basal RPMI8226 viability, no added stimulus, profiling panel, cell-based, calcein-AM fluorescence, 48 h, PK04 Diversity Set (AID 1166); conditions: RPMI8226 myeloma viability, higher = more signal;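 also: cells grown under basal conditions without added stimulus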
[6] = basal HepG2 mitochondrial membrane potential changes, profiling panel, cell-based, JC-1 fluorescence, 24 h, 100 nL compound (AID 1167); conditions: higher = more signal
[7] = basal 3T3-L1 adipocyte mitochondrial potential changes, profiling panel, cell-based, JC-1 fluorescence, 3T3-L1 adipocytes, 24 h, 100 nL compound (AID 1168); conditions: JC-1 mitochondrial fluorescence, higher = more signal, called active from +8 up or from −8 down
[8] = basal RPMI8226 mitochondrial membrane potential changes, profiling panel, cell-based, JC-1 fluorescence, 24 h, 100 nL compound (AID 1169); conditions: RPMI8226 myeloma, JC-1 mitochondrial potential fluorescence, higher = more signal
[9] = basal MM1S mitochondrial membrane potential changes, profiling panel, cell-based, JC-1 fluorescence, 24 h, 100 nL compound (AID 1170); conditions: higher = more signal
[10] = A549 lung cancer cell viability effects, profiling panel, resazurin fluorescence, 24 h, PK04 Diversity Set (AID 1171); conditions: higher = more signal, called active from +8 up or from −8 down
Also: test concentration not given here.

Row | Compound | z-score [1] | z-score [2] | z-score [3] | z-score [4] | z-score [5] | z-score [6] | z-score [7] | z-score [8] | z-score [9] | z-score [10]
1 | CO[C@H]1O[C@H](CO)[C@@H](OC(=O)Nc2ccc(Br)cc2)[C@@H]2OC(=O)[C@@H](Cc3ccccc3)C/C=C/C[C@H](Cc3ccccc3)C(=O)O[C@@H]12 | 0.468 | 0.424 | -1.35 | -1.41 | -3.32 | 0.125 | 2.12 (inactive) | -1.19 | -0.241 | -3.17 (inactive)
2 | CCOC(=O)C[C@H]1[C@H](OC(=O)c2ccc(C(=O)c3ccccc3)cc2)[C@@H](NC(=O)C2CCCCC2)c2cc(OCCCO)ccc2N1C(=O)c1ccc2ccccc2n1 | 0.123 | 0.347 | 2.23 | -0.436 | 1.31 | 1.9 | 1.45 (inactive) | 0.592 | -0.543 | -0.0397 (inactive)
3 | COc1ccc(C#Cc2ccc3c(c2)[C@]2(C(=O)N3)[C@H](C(=O)O)[C@H]3C(=O)O[C@H](c4ccccc4)[C@H](c4ccccc4)N3[C@@H]2c2ccc(O)cc2)cc1 | -0.483 | 1.65 | -0.176 | -2.61 | -3.91 | -3.99 | -1.15 (inactive) | -0.85 | -0.623 | 0.199 (inactive)
4 | CN(C)C(=O)[C@]1(CCC(=O)OC(C)(C)C)N=C(c2ccc(OCCCO)cc2)O[C@@H]1c1ccccc1CN=[N+]=[N-] | -0.307 | 0.911 | 0.697 | 0.545 | 0.259 | 1.74 | -0.682 (inactive) | 0.124 | -0.412 | 0.669 (inactive)
5 | C=CCNC(=O)[C@@H]1[C@H]2C(=O)O[C@H](c3ccccc3)[C@H](c3ccccc3)N2[C@H](c2ccc(O)cc2)[C@@]12C(=O)N(C(=O)OCCOC)c1ccc(C#CC3=CCCCC3)cc12 | 0.145 | 0.725 | 0.423 | -2.13 | -3.66 | -1.9 | 0.889 (inactive) | -0.825 | -0.627 | -0.966 (inactive)
6 | COc1cc2c(cc1O)C(c1ccc(CN3CCCC3)cc1)N(Cc1cc3c(cc1Br)OCO3)CC2 (stereo not given) | -0.717 | -0.564 | -0.341 | -3.17 | 0.173 | 1.21 | 0.144 (inactive) | -0.398 | -1.29 | 0.694 (inactive)
7 | O=C1OCCC=C[C@H]2OC34C=CCN(Cn5nnc6ccccc65)C(=O)[C@H]3N(CCCO)C(=O)[C@@H]4C12 (stereo not given in full) | 0.213 | 1.03 | -1.1 | 0.114 | -1.04 | -0.746 | 0.147 (inactive) | 0.057 | 0.251 | -0.618 (inactive)
8 | CCCCC(CC)C(O)C1C=CC2C(=O)N(C)C(=O)C2N1Nc1ccccc1 (stereo not given) | -0.959 | -1.12 | -0.195 | -0.0591 | -0.885 | -1.02 | -1.03 (inactive) | -0.3 | -0.348 | -0.83 (inactive)
9 | C=CCOC(=O)[C@@H]1[C@H]2C(=O)O[C@H](c3ccccc3)[C@H](c3ccccc3)N2[C@H](c2ccc(OCCOC(=O)[C@@H]3C[C@@H]4C(=O)N[C@@H](CCCC[N+](C)(C)C)C(=O)N4[C@@H]3c3ccc(O)cc3)cc2)[C@@]12C(=O)Nc1ccc(I)cc12 | -0.602 | 0.751 | -0.495 | -2.03 | -1.7 | -1.87 | -0.582 (inactive) | -0.657 | -1.1 | 0.0416 (inactive)
10 | CCCCN1CC=CC23O[C@@H]4/C=C\CCC(C)OC(=O)C4[C@H]2C(=O)N(CCCO)[C@@H]3C1=O (stereo not given in full) | -0.615 | 1.57 | -0.241 | 1.04 | -0.386 | -0.534 | 0.276 (inactive) | 0.635 | 0.71 | -0.523 (inactive)
11 | CCCC=C(CCC)[C@@H](NS(=O)(=O)CC12CCC(CC1=O)C2(C)C)c1ccc(C(=O)OC)cc1 (stereo not given in full) | -0.672 | -0.316 | -0.915 | 0.295 | -1.06 | -2 | 0.273 (inactive) | 0.7 | -1.46 | 0.252 (inactive)
12 | CCOC(=O)C[C@H]1[C@H](OC(=O)c2ccc(-c3ccccc3)cc2)[C@@H](NC(=O)CC(C)C)c2cc(OCCCO)ccc2N1C(=O)c1ccc2ccccc2n1 | 1.37 | 0.556 | 0.627 | 0.139 | 0.0627 | 1.66 | 1.47 (inactive) | -0.233 | -0.411 | 0.713 (inactive)
13 | CCCCC(O)C1C=CC2C(=O)N(C)C(=O)C2N1N(c1ccccc1)c1ccccc1 (stereo not given) | -0.646 | -1.68 | 0.821 | -0.769 | -0.938 | -1.19 | -1.3 (inactive) | -0.198 | -0.497 | -0.7 (inactive)
14 | [N-]=[N+]=NCc1ccccc1C[C@@]1(C(N)=O)N=C(c2ccc(OCCCO)cc2)O[C@@H]1c1ccccc1 | -0.914 | 0.0779 | -1.94 | -3.04 | -2.88 | -0.864 | -0.262 (inactive) | -1.22 | -0.301 | -1.08 (inactive)
15 | CCCCCN1CC=CC23O[C@@H]4C=CCCOC(=O)C4[C@H]2C(=O)N(CCCCCCO)[C@@H]3C1=O (stereo not given in full) | -0.182 | -0.131 | 0.28 | 0.762 | 0.494 | 0.306 | 0.737 (inactive) | 0.548 | -0.823 | 0.229 (inactive)
16 | CC(=O)NCCCC[C@@H]1NC(=O)[C@@H]2C[C@H](C(=O)NCCCCCN)[C@H](c3ccc(O)cc3)N2C1=O | -0.185 | 0.42 | -0.512 | -0.449 | -0.131 | 0.651 | -0.00185 (inactive) | -0.673 | 0.774 | -1.42 (inactive)

Row | Compound | z-score [1] | z-score [2] | z-score [3] | z-score [4] | z-score [5] | z-score [6] | z-score [7] | z-score [8] | z-score [9] | z-score [10]
17 | O=C(O)[C@@H]1C[C@@H]2C(=O)N3CCC[C@H]3C(=O)N2[C@@H]1c1ccc(O)cc1 | -0.335 | 1.13 | -0.763 | -3.42 | 0.0242 | 0.0357 | -0.184 (inactive) | -0.704 | -1.34 | -0.609 (inactive)
18 | C=CCOC(=O)[C@@]1(Cc2ccccc2)C[C@H]2CO[C@H](c3ccc(OC)cc3)N2C1=O | 0.158 | 0.223 | -0.311 | -0.657 | -1.5 | -0.574 | 0.437 (inactive) | -0.272 | -0.47 | 0.864 (inactive)
19 | Oc1ccc2cc[n+](Cc3cc4c(cc3Br)OCO4)cc2c1 | 1.58 | -0.35 | 0.312 | 0.677 | -1.77 | -1.12 | 0.418 (inactive) | -0.123 | 0.313 | -0.585 (inactive)
20 | O[C@@H](Cc1ccccc1)[C@@H](/C=C/C1CC1)N(CC#Cc1ccccc1)Cc1ccccc1Br | -0.049 | -0.667 | -0.258 | 0.0144 | -0.353 | -1.79 | -0.344 (inactive) | -0.44 | -0.571 | 1.62 (inactive)
21 | C=CCNC(=O)[C@@H]1[C@H]2C(=O)O[C@H](c3ccccc3)[C@H](c3ccccc3)N2[C@H](c2ccccc2OCCO)[C@@]12C(=O)Nc1ccc(C#CCCO)cc12 | -0.368 | 0.953 | 0.151 | -0.66 | -0.485 | -0.699 | 0.959 (inactive) | -0.435 | -0.608 | 0.322 (inactive)
22 | CC(C)(C)OC(=O)COc1cccc(C(=O)CCN2CCOCC2)c1 | 1.06 | 0.477 | -0.0751 | -3.27 | -4.4 | -1.01 | -0.0351 (inactive) | -0.885 | -2.04 | 1.5 (inactive)
23 | [N-]=[N+]=Nc1ccccc1[C@@H]1OC(c2ccc(OCCCO)cc2)=N[C@]1(Cc1ccccc1)C(=O)O | 0.666 | 0.344 | 0.547 | -1.49 | -0.56 | -1.24 | 1.62 (inactive) | -0.739 | -0.883 | 1.2 (inactive)
24 | COCCOC(=O)N1C(=O)[C@@]2(c3cc(C#CCCO)ccc31)[C@H](c1ccc(OCCO)cc1)N1[C@H](c3ccccc3)[C@H](c3ccccc3)OC(=O)[C@H]1[C@@H]2C(=O)Nc1nc2ccccc2s1 | -0.255 | 0.561 | 0.779 | -0.981 | -0.0413 | -3.68 | -1.38 (inactive) | -0.78 | -1.81 | -0.5 (inactive)
25 | C=CC[C@@H](OC(=O)Nc1ccc(OC)cc1)c1ccc(O)c(F)c1 | -1.78 | 0.379 | -2.39 | -2.15 | -2.51 | -3.67 | -1.37 (inactive) | 0.122 | -1.07 | -0.747 (inactive)
26 | CN(C)C(=O)[C@@]1(Cc2ccccc2CN=[N+]=[N-])N=C(c2ccc(OCCCO)cc2)O[C@H]1c1ccccc1N=[N+]=[N-] | -1.63 | 2 | -2.15 | -3.03 | -3.98 | 0.129 | -0.052 (inactive) | -1.08 | -0.796 | -2.09 (inactive)
27 | CCCNC(=O)[C@@]1(Sc2ccc(C)cc2)CC(=O)N(C2Cc3ccccc3C2)[C@@H]1c1ccc(CO)cc1I | 0.877 | 0.331 | 0.544 | -1.54 | -1.85 | -0.574 | -0.0979 (inactive) | -0.778 | -0.987 | 0.309 (inactive)
28 | NCCCCCNC(=O)[C@@H]1C[C@@H]2C(=O)N[C@@H](CCCCN)C(=O)N2[C@@H]1c1ccc(O)cc1 | -0.0858 | -0.426 | 0.131 | -0.29 | -0.0496 | -0.573 | 1.56 (inactive) | -0.457 | -1.14 | 0.0497 (inactive)
29 | COc1ccc([Si](C)(C)[C@@H]2[C@@H](CC(=O)N3Cc4ccccc4C[C@H]3CO)O[C@]3(C(=O)N(Cc4ccc(N5C(=O)c6cccc7cccc5c67)cc4)c4ccccc43)[C@H]2C)cc1 | 0.396 | 0.885 | 0.355 | -2.78 | -0.705 | 1.15 | -0.0452 (inactive) | -0.0572 | 0.893 | -0.787 (inactive)
30 | COCC(=C=CC[C@H](O)c1ccccc1OCCO)C[C@H](O)c1ccccn1 | 1.12 | 0.381 | 0.781 | 0.943 | 0.139 | 1.01 | -0.443 (inactive) | -0.471 | -1.09 | -0.0836 (inactive)
31 | O=C1OCCC/C=C\[C@H]2OC34C=CCN(c5ccc6ccccc6c5)C(=O)[C@H]3N(CCO)C(=O)[C@@H]4C12 (stereo not given in full) | 0.451 | 1.91 | -0.569 | 1.3 | -0.205 | -0.00127 | -0.622 (inactive) | -0.0898 | 1.03 | -1.48 (inactive)
32 | CCCC=C(CCC)[C@@H](NC(=O)C(C)(C)C)c1ccc(C(=O)OC)cc1 | -1.01 | -0.886 | -0.47 | -0.695 | -2.08 | 3.69 | -0.614 (inactive) | -0.118 | -0.459 | 0.821 (inactive)
